# From PubChem BioAssay (NCI)
# Compounds without any hit were thinned out: in the full panel of roughly 79,000, 15% have a hit. A number with no mark means an inactive call. Active and inactive are the calls of the source. Rule as the data show it: active = growth inhibition above about 70%; inactive = the rest.
# Experiments:
# [1] = NCI Yeast Anticancer Drug Screen. Data for the rad50 strain (AID 155);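 also: 0% = growth of vehicle-only cultures of the same strain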; settings: S. cerevisiae rad50 strain growth inhibition, active compounds read high
# Summary of the method: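 Compounds were tested on a yeast strain with an engineered DNA damage repair alteration; the reported value is growth inhibition normalised to vehicle treatment.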
# [2] = NCI Yeast Anticancer Drug Screen. Data for the mec2-1 strain (AID 157); settings: S. cerevisiae mec2-1 strain, active compounds read high
# Summary of the method: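 Compounds were applied to mec2-1 yeast cells. Their growth was then compared with that of vehicle-treated cultures to give growth inhibition.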
# [3] = NCI Yeast Anticancer Drug Screen. Data for the sgs1 mgt1 strain (AID 161);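 also: 0% = growth of cultures given vehicle only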; settings: S. cerevisiae sgs1 mgt1 strain, active compounds read high
# Summary of the method: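 Percent growth inhibition was derived by comparing compound-exposed mutant yeast with vehicle-exposed cultures. The strain carries alterations in DNA damage repair.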
# [4] = NCI Yeast Anticancer Drug Screen. Data for the cln2 rad14 strain (AID 165);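 also: 0% = growth equal to vehicle treated cultures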; settings: S. cerevisiae cln2 rad14 strain, active compounds read high
# Summary of the method: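 Strain: cln2 rad14 yeast, altered in cell cycle control and DNA damage repair. Read-out: growth inhibition vs vehicle.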
# [5] = NCI Yeast Anticancer Drug Screen. Data for the bub3 strain (AID 167); settings: S. cerevisiae bub3 mutant strain, active compounds read high
# Summary of the method: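 Growth of a checkpoint-deficient yeast mutant is measured after compound exposure. Values represent inhibition relative to vehicle.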
# [6] = NCI Yeast Anticancer Drug Screen. Data for the mlh1 rad18 strain (AID 175); settings: S. cerevisiae mlh1 rad18 strain growth inhibition, active compounds read high
# Summary of the method: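 A repair-deficient yeast strain is exposed to test compound, and growth is scored relative to vehicle-treated controls.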
# [7] = at 5.0 µM (retest, dose inferred, filed as 0.5)
# [8] = at 50.0 µM (retest, dose inferred, filed as 5.0)
Compound,"growth inhibition [1, 7]","growth inhibition [1, 8]",growth inhibition ([1]; at 50.0 µM),"growth inhibition [2, 7]","growth inhibition [2, 8]",growth inhibition ([2]; at 50.0 µM),"growth inhibition [3, 7]","growth inhibition [3, 8]",growth inhibition ([3]; at 50.0 µM),"growth inhibition [4, 7] [%]","growth inhibition [4, 8]",growth inhibition ([4]; at 50.0 µM),"growth inhibition [5, 7]","growth inhibition [5, 8]",growth inhibition ([5]; at 50.0 µM),"growth inhibition [6, 7]","growth inhibition [6, 8]",growth inhibition ([6]; at 50.0 µM)
CCS(=O)(=O)/C=C/c1ccc2ccccc2n1,-143%,47%,47.3%,-43%,6%,28.9%,-55%,23%,35.2%,-41,-14%,3.55%,-67%,16%,18.4%,-134%,39%,63.4%
CCCCN(CCCC)Cc1ccc(NC(C(=O)c2ccccc2)c2ccccc2)cc1 (configuration not stated),-5%,46%,85.8% (active),25%,49%,82.2% (active),5%,86% (active),93.8% (active),-1,34%,97.2% (active),0%,52%,90.5% (active),22%,72% (active),98.7% (active)
CCCCCCCC/C=C1\CCC(CN(C)C)C1=O (configuration not stated),-2%,97% (active),89.6% (active),-35%,99% (active),93.2% (active),-13%,97% (active),90.7% (active),8,95% (active),89.5% (active),-23%,98% (active),89.6% (active),-19%,97% (active),89.1% (active)
CCOC(=O)NCCCc1ccc2oc3ccccc3c2c1,-1%,97% (active),81.6% (active),-3%,98% (active),19.6%,-3%,97% (active),90.8% (active),1,95% (active),-12.7%,9%,98% (active),19.8%,-1%,97% (active),57.9%
O=C(O)CSc1nc(-c2ccccc2)c(-c2ccccc2)n1-c1ccccn1,1%,5%,76.2% (active),-6%,-10%,40.5%,-12%,4%,82.8% (active),18,4%,61.8%,-13%,-9%,47.4%,8%,6%,11.2%
COCCCNC(=S)N/N=C/c1cc(Cl)cc(Cl)c1O,21%,75% (active),92.5% (active),15%,81% (active),89.3% (active),27%,94% (active),93.6% (active),10,77% (active),48.7%,4%,83% (active),80.7% (active),13%,93% (active),85.2% (active)
Cc1c2ccccc2c(CSC(=N)N)c2ccccc12,47%,99% (active),99.5% (active),22%,99% (active),99.7% (active),9%,98% (active),99.5% (active),26,99% (active),99.5% (active),7%,99% (active),99.4% (active),30%,99% (active),99.7% (active)
CCOC(=O)C(NC(=O)C(CO)n1c(-c2ccccc2)c(-c2ccccc2)oc1=O)C(=O)OCC (configuration not stated),7%,42%,43.6%,2%,19%,26.4%,-2%,35%,41.5%,-1,51%,-1.9%,1%,51%,22.2%,1%,20%,53.1%
Cc1c(CCl)c(=O)oc2c(C)c3occ(CCl)c(=O)c3cc12,6%,12%,80.1% (active),20%,31%,82.5% (active),17%,42%,84.5% (active),41,60%,85.4% (active),28%,57%,87.5% (active),29%,67%,77.7% (active)
COc1ccc(C2COc3cc(O)c(O)cc3C2)cc1 (configuration not stated),95% (active),99% (active),99.6% (active),95% (active),99% (active),99.6% (active),93% (active),99% (active),99.8% (active),46,99% (active),99.6% (active),98% (active),99% (active),99.6% (active),99% (active),99% (active),98.2% (active)
O=C(CNC(=O)c1ccccc1)NNc1ccccc1,16%,62%,86.7% (active),4%,65%,71.2% (active),8%,67%,32.8%,3,68%,48.8%,7%,89% (active),32.5%,30%,93% (active),86.9% (active)
C=C(CCC(C)C1CCC2(C)C3=C(CC(O)C12C)C1(C)CCC(O)C(C)(C)C1CC3)C(C)C(=O)O (configuration not stated),11%,88% (active),84.1% (active),15%,91% (active),83% (active),20%,90% (active),84.8% (active),40,96% (active),87.3% (active),29%,94% (active),80.9% (active),30%,95% (active),82.7% (active)
Cc1ccc2nc(-[n+]3cc4ccccc4cc3C)ccc2c1,9%,99% (active),89% (active),1%,100% (active),87.6% (active),3%,99% (active),89.3% (active),-1,83% (active),17.2%,1%,100% (active),87.7% (active),5%,98% (active),87.3% (active)
O=C(CC1(O)C(=O)Nc2c(Cl)cc(Cl)cc21)c1ccc(Cl)cc1 (configuration not stated),0%,87% (active),85% (active),-1%,91% (active),70.3% (active),3%,98% (active),81% (active),-3,96% (active),82.5% (active),-3%,93% (active),71.5% (active),-1%,97% (active),93.8% (active)
O=[N+]([O-])c1ccc(Cl)cc1C=NC12CC3CC(CC(C3)C1)C2,15%,16%,80.8% (active),12%,13%,69%,16%,23%,22.4%,3,14%,8.55%,4%,9%,4.2%,13%,15%,54.6%
O=C(c1ccco1)N(C(=S)N1CCN(c2ccccn2)CC1)c1ccccc1,3%,76% (active),77.2% (active),8%,51%,47.4%,-1%,71% (active),63.4%,31,53%,36.5%,-2%,60%,53%,-2%,78% (active),57.4%
[NH-]c1ccccc1[S-].[NH-]c1ccccc1[S-].[Zn],0%,99% (active),99.3% (active),11%,100% (active),99.6% (active),18%,100% (active),102% (active),7,98% (active),96.3% (active),14%,99% (active),99.4% (active),19%,99% (active),99.2% (active)
CCCCCCCCCCCCCCCCNC(=S)N/C=C(/C#N)C(=O)OC,78% (active),99% (active),99% (active),89% (active),99% (active),99.2% (active),39%,99% (active),99.2% (active),67,98% (active),98.8% (active),99% (active),99% (active),99.4% (active),57%,99% (active),99.2% (active)
O=C1NC(=O)/C(=C/C=C/c2ccccc2)S1,19%,91% (active),40.9%,13%,73% (active),25.9%,25%,98% (active),47.8%,27,63%,77.4% (active),61%,99% (active),48.1%,26%,94% (active),90.2% (active)
